Screens as filed in PubChem.
This is a sample that favours compounds with a hit; in the whole collection about 2.2% have one here.
Arbovirus anti: antivirals against arbovirus infection | arbovirus infection cell-based antiviral screen | inhibition, % at 10 µM | actives 0.37% (n = 200,000); in the data active means inhibition above about 30%
NCF1 inh: blocks human p47phox regulatory protein of NADPH oxidases; P14598; p47phox/p22phox peptide binding, fluorescence polarization, 2 h; inhibition, % at 24.7 µM; actives 0.53% (n = 220,000);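 active means inhibition above about 30%, limit read from the data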
Target sequence (P14598 whole entry, looked up): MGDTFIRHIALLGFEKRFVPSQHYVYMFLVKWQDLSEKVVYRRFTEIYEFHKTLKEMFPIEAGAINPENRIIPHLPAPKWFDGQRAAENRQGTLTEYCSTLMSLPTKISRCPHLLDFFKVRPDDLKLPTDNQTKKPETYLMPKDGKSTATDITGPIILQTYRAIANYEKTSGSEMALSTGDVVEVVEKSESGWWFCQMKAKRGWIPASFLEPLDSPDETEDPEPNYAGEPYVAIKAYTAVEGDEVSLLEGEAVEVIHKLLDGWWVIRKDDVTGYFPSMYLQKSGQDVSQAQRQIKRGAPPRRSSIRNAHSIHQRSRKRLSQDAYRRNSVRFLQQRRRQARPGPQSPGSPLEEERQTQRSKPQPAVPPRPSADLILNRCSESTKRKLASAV
Autophagy mod: alters autophagy in cells | MEF GFP-LC3 puncta imaging; test concentration mostly 10 µM | calls only at 10 µM (by protocol) | actives 0.98% (n = 190,000);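 active means percentage of spot-positive cells more than 3 SD above its plate mean, without a fluorescence outlier flag or 80% toxicity; inconclusive means no clear call, values can overlap the other calls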
Redox H2O2 prof: compounds producing H2O2 with reducing agent – biochemical, NIH compound library profiling, artefact control for MLSCN library redox annotation, primary screen; DTT-dependent redox cycling H2O2, phenol red/HRP absorbance; 100% = 100 µM peroxide control, 0% = buffer; activation, % at 10 µM; actives 0.03% (n = 200,000); AID 878;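 active means activation of at least 50% relative to the plate's high and low controls in the primary single-dose screen; inactive means activation below 50%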;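 further: compound incubated with DTT at 0.8 mM final as the reducing agent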
Efa HMGR inh: blocks class II HMG-CoA reductase of Enterococcus faecalis | purified E. faecalis HMGR, NADPH absorbance 340 nm kinetic | inhibition, % at 10 µM | actives 0.41% (n = 190,000) | AID 1066;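 active means inhibition above a set limit, the median over all tested compounds plus 3 SD, cut at about 9.5% in these data; inconclusive means no clear call, values can overlap the other calls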;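 further: enzyme runs in reverse so mevalonate oxidation gives rising NADPH absorbance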
Ins promoter up: MIN6 insulin promoter up-regulation; z-score at 5 µM; actives 0.3% (n = 190,000); MIN6 insulin promoter-GFP reporter, high-content imaging; hits give high values;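 active means z-score above 3 at 5 µM with at least 500 cells counted in the well; inconclusive means wells under 500 cells, flagged as cytotoxic or low count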
Of the large screens only hits and unclear results are named; the others gave an inactive call; ! = not confirmed by another sample.

Cc1cc2c(N=O)c(NO)ccc2[nH]1	none
Cc1ccc(C2C=C(c3ccccc3OC(F)F)Nc3ncnn32)cc1 (centres undefined)	none
Nc1nnnn1/N=C/c1cc(Cl)cc(Cl)c1OCc1ccc(Cl)cc1Cl	Autophagy mod active
O=C(Cn1cnc2c(nnn2Cc2ccccc2)c1=O)NCC1CCCO1 (centres undefined)	none
CSCCOC(=O)C1=C(C)Nc2ccc(C)cc2S1	Autophagy mod active (no result: Ins promoter up)
NC(=O)CN1CCN(S(=O)(=O)c2ccc(Br)cc2)CC1	none
OCC1(CCOc2ccccc2)CCN(Cc2nc3ccc(F)cc3[nH]2)CC1	Arbovirus anti 55 (no result: Ins promoter up)
CCCOCC(O)CCc1n[nH]c(=S)n1-c1ccccc1 (centres undefined)	none
CCCCn1c(SCC(=O)N2CCC(C)CC2)nc2ccsc2c1=O	none
O=C(Nc1nc(-c2ccc(Cl)cc2Cl)cs1)c1ccc(OCC2CCCO2)cc1 (centres undefined)	Arbovirus anti 68
CCn1cc(C(=O)O)c(=O)c2cc(OC)ccc21	none
Cc1cccc(-n2nc(C(=O)c3ccco3)cc(-c3nc4ccccc4[nH]3)c2=N)c1	none
C#CCOCCOCCOCCNc1nc(N2CCN(C(=O)[C@H](C)n3cc(CCCN=C(N)N)nn3)CC2)nc(N2CCN(C(=O)[C@H](Cc3ccc(O)cc3)n3cc(CCO)nn3)CC2)n1	none
Cc1cc(NC(=O)CSc2nc3c(sc4ccccc43)c(=O)n2CCCN2CCOCC2)n[nH]1	Autophagy mod active
N#Cc1c(C(F)(F)F)cc(-c2ccccc2)nc1SCC(=O)Nc1sc2c(c1C#N)CCC2	Autophagy mod active
O=C(Nc1ccc(O)cc1)C1CC=CCC1 (centres undefined)	NCF1 inh 56.4
CCOC(=O)C1=C(c2ccccc2)NC(N)=NC1c1ccc(OCc2ccc(C(=O)OC)cc2)cc1 (centres undefined)	NCF1 inh 84 (no result: Arbovirus anti, Autophagy mod, Redox H2O2 prof, Efa HMGR inh)
Cn1cccc1CC(=O)NNC(=S)Nc1ccc(Cl)cc1	none
Clc1ccc2c(c1)C(N1CCNCC1)Cc1ccccc1S2 (centres undefined)	Autophagy mod active (no result: Ins promoter up)
COc1cc(/C=N/NC(=O)c2cc(C)oc2C)ccc1O	NCF1 inh 36.9
O=c1[nH]c(SCc2ccccc2)nc2[nH]ncc12	none (no result: NCF1 inh)
O=C(Nc1ccc(Cl)cc1)c1ccc(OCC2CCCO2)cc1 (centres undefined)	none
Cc1ccc(NC(=O)CSc2ncnc3ccccc23)cc1S(=O)(=O)N1CCCCCC1	none
COCCOC(=O)c1[nH]c2c(c1C)C(=O)CC(c1cc(OC)ccc1OC)C2 (centres undefined)	none
O=C(Cn1c2ccccc2c(=O)c2ccccc21)N/N=C/c1cc([N+](=O)[O-])ccc1N1CCCCCC1	Autophagy mod active
CC(C)(C)c1ccc(C(=O)N2CCCN(C(=O)c3ccc(C(C)(C)C)cc3)CC2)cc1	none
CSc1nc2ccccc2n1CC(=O)Nc1ccc(C)c(C)c1	none
CN1CCN(NC(=O)Nc2cccc(Cl)c2Cl)CC1	Autophagy mod active
Cc1[nH]nc2c1C(C(C)c1ccccc1)C(C#N)=C(N)O2 (centres undefined)	none
O=C(C/C=N\OCc1ccc([N+](=O)[O-])cc1)Nc1ccc(Cl)cc1	none
Cc1noc(C)c1COc1cccc(C(=O)N2CCc3ccccc32)c1	none
CC(C)(C)C1CCc2c(sc(NC(=O)C3CC=CCC3C(=O)O)c2C#N)C1 (centres undefined)	Arbovirus anti 36
NC(=S)NNC(=O)c1cccc(Br)c1	Efa HMGR inh 16.9 (no result: Ins promoter up)
COc1ccc(-n2c(C)cc(C(=O)CCl)c2C)cc1	Autophagy mod active
CC1CCN(CC(=O)Nc2cccc(C(=O)Nc3cccc(C(F)(F)F)c3)c2)CC1	none
CC(=O)C(Cc1ccc(Cl)nc1)(Cc1ccc(Cl)nc1)C(C)=O	Efa HMGR inh 10.0
Cn1nc(-c2ccc(Cl)cc2)c2cc(C(=O)NCC3CCCO3)sc21 (centres undefined)	none
CC(C(=O)NCCCc1ccccc1)c1ccc([N+](=O)[O-])cc1 (centres undefined)	none
CC(C)(C)c1ccc(C(=O)N2CCNCC2)cc1	NCF1 inh 38
CCN1CCN(c2ncnc3c2c(-c2ccccc2)cn3-c2ccc(F)cc2)CC1	Autophagy mod active (no result: Ins promoter up)
Cc1ccc(NC(=O)c2ccc3nc[nH]c3c2)c(O)c1	Efa HMGR inh 16.1
C/C(=N\Nc1nc2ccccc2[nH]1)c1ccc2c(c1)OCO2	Arbovirus anti 36
Cc1cc(NC(=O)CCC(=O)N(CC(=O)NC2CCCC2)c2ccccc2)no1	Efa HMGR inh 10 (no result: Ins promoter up)
CNC(=O)Cn1nc(C)c2ccccc2c1=O	none
Cc1c(NC2(C#N)CCCC2)c(=O)n(-c2ccccc2)n1C	none
O=C(CN1C(=O)CC(c2ccccc2)S(=O)(=O)c2ccccc21)N1CCOCC1 (centres undefined)	none (no result: Ins promoter up)
O=C(N/N=C/c1cccc(Br)c1)c1ccc(Cn2cc(Br)cn2)o1	none
CC(=O)/C(=N\Nc1ccc(C)cc1)Sc1nncn1C	Autophagy mod active
CCOC(=O)C(C(=O)OCC)C(Nc1ccc(Br)cc1)c1ccccc1 (centres undefined)	none
N#Cc1c2n(c3c(=O)[nH]cnc13)CCCC2	none
CNC(=S)N/N=C1\C(=O)c2cccc3cccc1c23	Autophagy mod active
CCN(CC)S(=O)(=O)c1cccc(C(=O)N[C@H](C(=O)Nc2nc3ccc(F)cc3s2)C(C)C)c1	none
O=C(CCn1cnnn1)Nc1ccc(Cl)c(Cl)c1	Efa HMGR inh 13.8 (no result: Ins promoter up)
CCOC(=O)c1ccc(N2CCOCC2)c(NC(=O)COCC(=O)O)c1	none (no result: Arbovirus anti, Autophagy mod, Redox H2O2 prof, Efa HMGR inh)
Oc1c(C=Nc2cccc3cccnc23)sc2ccccc12	Autophagy mod active
COc1ccc(/C=N/NC(=O)CCn2cnc3ccccc32)cc1	none (no result: Arbovirus anti, Autophagy mod, Redox H2O2 prof, Efa HMGR inh)
Cc1c(CCOC(=O)C23CC4(C)CC(C)(CC(C)(C4)C2)C3)sc[n+]1CC(=O)c1ccccc1	NCF1 inh 33
OC1(CNCc2cn[nH]c2-c2cc3ccccc3o2)CCCCC1	none
CN1CC=C2C(C#N)=C(N)C(C#N)(C#N)[C@H](c3cccs3)[C@H]2C1	Autophagy mod active (no result: Ins promoter up)
Cc1c(C)n(CC(O)CN2CCOCC2)c2ccccc12 (centres undefined)	NCF1 inh 66
Cc1nc2c(C(=O)NCCC(C)C)c[nH]n2c(=O)c1Cl	Arbovirus anti 36
Brc1ccc(Oc2nsnc2N2CCOCC2)cc1	Ins promoter up 3.9
Cc1ccc(NC(=O)CCn2cccc2)cc1Cl	Ins promoter up 3.23
CC/C(=N/Nc1cccc(C)c1)c1cnnc(SC)n1	Autophagy mod active
O=C(Nc1ccccc1)Nc1ccc2ncoc2c1	none (no result: Ins promoter up)
Cc1ccc(N2C(N)=C(C#N)C(c3cc(CN4CCOCC4)cs3)C3=C2CC(C)(C)CC3=O)cc1 (centres undefined)	none
N#CCCN/N=C(/Cc1nc2ccccc2[nH]1)c1ccc(Cl)cc1	Efa HMGR inh 9.9
